# “And” between values parts separate entries of the source, which are not always exact repeats. Equal entries are not always repeated. Compounds without any hit were thinned out: in the full panel of roughly 79,000, 15% have a hit. The source made the active and inactive calls. Rule as the data show it: active = growth inhibition above about 70%; inactive = the rest.
# Experiment: NCI Yeast Anticancer Drug Screen. Data for the CLN2oe strain (AID 163);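 also: 0% = growth of vehicle-only control cultures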
# Details: S. cerevisiae CLN2oe strain, at 100.0 µM, hits give high values
# In short: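 Whole-cell yeast growth assay. A strain engineered for altered cell-cycle control received compound, and inhibition relative to vehicle-treated cultures was recorded.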
row,Structure (SMILES),growth inhibition
1,CN(C)c1ccc(C2CC(C)(O)Oc3cc4c(cc32)OCO4)cc1 (stereo unspecified),16% (inactive)
2,O=P(NC1CCCCC1)(OCc1ccccc1)OCc1ccccc1,17% (inactive)
3,COc1oc(C(=O)NC2CCCCC2)c(-c2ccc(Cl)cc2)c1S(=O)(=O)c1ccccc1,83% (active)
4,C[Si](C)(C)/C=C/CCNC(C#N)c1ccccc1 (stereo unspecified),93% (active)
5,CCOc1ccc(NC(=O)C2=C(C)NC(C)=C(C(=O)Nc3ccc(OCC)cc3)C2c2cccc([N+](=O)[O-])c2)cc1,81% (active)
6,CN(C)CCOC1(Cc2ccc(F)cc2)CCC(C(C)(C)C)CC1 (stereo unspecified),98% (active)
7,CC1(C)CC(=O)C(/C=N/c2nc(-c3ccccc3)cs2)=C(O)C1,61% (inactive)
8,CC(=O)Nc1ccc2c(c1)Cc1cc(N=C3C=CC(=O)O3)ccc1-2,99% (active)
9,O=C1C=C(Cl)C(=O)C(c2ccc(Cl)cc2)=C1,96% (active)
10,CCCCCCCCCCCC(O)S(=O)(=O)O (stereo unspecified),66% (inactive)
11,CC(C)OC(=O)c1ccc(CCc2cc(O)c(Br)cc2O)cc1,95% (active)
12,CCc1cc(O)c(Cl)c(C)c1Cl,71% (active)
13,C(=Nc1ccc(-c2cc(-c3ccccc3)nc3ccc4ccccc4c23)cc1)c1ccccc1,37% (inactive)
14,CSc1nc(C)c(CCOC(C)=O)c(N=P(c2ccccc2)(c2ccccc2)c2ccccc2)n1,77% (active)
15,CS(=O)(=O)SCc1ccc([N+](=O)[O-])cc1,97% (active)
16,COC1=C(OC)C(=O)C(Sc2ccc3ccccc3c2)=CC1=O,87% (active)
17,COc1nc2c(c(=O)n1C)N=C(c1ccccc1)[C@H](C(CC(=O)c1ccccc1)c1ccccc1)C(c1ccccc1)N2 (stereo partly specified),43% (inactive)
18,Cc1cc(-c2cc(C)c(O)c(C(C)(C)C)c2)cc(C(C)(C)C)c1O,73% (active)
19,Nc1cc(N)c(N=Nc2cccc3c(S(=O)(=O)O)cccc23)cc1N=Nc1cc([N+](=O)[O-])ccc1O,-3% (inactive)

row,Structure (SMILES),growth inhibition
1,Nc1ccc(F)cc1S,94% (active)
2,Brc1ccccc1-c1ncc(-c2ccccc2)o1,5% (inactive)
3,COc1cc(C2SCC(=O)N2c2ccc(-c3ccc(-n4c(-c5ccccc5)nc5ccccc5c4=O)cc3)cc2)ccc1O (stereo unspecified),-14% (inactive)
4,Nc1ncnc2c1ncn2C1OC(CO)CC1O (stereo unspecified),85% (active)
5,COc1cc(CSc2ccc(O)cc2)cc(O)c1O,17% (inactive)
6,CCOC(=O)C1N=[N+](c2ccccc2)C(=O)/C1=C\n1c(=S)[nH]c2ccc([N+](=O)[O-])cc21 (stereo unspecified),3% (inactive)
7,CNC(=O)OCc1c(COC(=O)NC)c2n(c1C)-c1ccc(OC)cc1CCC2,100% (active)
8,O=C(NNc1ccccc1)c1ccc(Cl)c(Cl)c1,40% (inactive)
9,Cc1ccc(CC2(OCCN(C)C)CCC(C(C)(C)C)CC2)cc1 (stereo unspecified),98% (active)
10,CCCC/C=C/C(C)(C(=O)OCC)C(=O)OCC,12% (inactive)
11,CCc1c(Cl)c(C)cc(O)c1Cl,75% (active)
12,O=C(/C=C(/c1ccccc1)N1CCCCC1)c1ccccc1,97% (active)
13,CCCC(=O)Oc1ccc(/C=N/NC(N)=S)nc1,-8% (inactive)
14,CCc1nc2ccc(NCCN(C)C)c3c(=O)c4ccccc4n1c23,46% (inactive)
15,Cc1sc2ccc3ccccc3c2[n+]1C,92% (active)
16,COc1c(O)c(C=O)c(Br)c(C=O)c1O,90% (active)
17,Cc1ccc(Cl)cc1NC(=O)OCCN(C)C(=O)Nc1cc(Cl)ccc1C,-26% (inactive)
18,Cc1nc2ccccc2nc1NNc1ccccc1,18% (inactive)

# Experiment: NCI Yeast Anticancer Drug Screen. Data for the cln2 rad14 strain (AID 165);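 also: 0% = growth equal to vehicle treated cultures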
# Details: S. cerevisiae cln2 rad14 strain, at 5.0 µM (retest, dose inferred, filed as 0.5), hits give high values
# In short: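 Yeast strain cln2 rad14, bearing defects in cell cycle control and DNA repair, serves as the test system; values reflect growth inhibition compared with vehicle.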
row,Structure (SMILES),growth inhibition
1,CN(C)c1ccc(C2CC(C)(O)Oc3cc4c(cc32)OCO4)cc1 (stereo unspecified),1% (inactive)
2,O=P(NC1CCCCC1)(OCc1ccccc1)OCc1ccccc1,15% (inactive)
3,COc1oc(C(=O)NC2CCCCC2)c(-c2ccc(Cl)cc2)c1S(=O)(=O)c1ccccc1,15% (inactive)
4,C[Si](C)(C)/C=C/CCNC(C#N)c1ccccc1 (stereo unspecified),32% (inactive)
5,CCOc1ccc(NC(=O)C2=C(C)NC(C)=C(C(=O)Nc3ccc(OCC)cc3)C2c2cccc([N+](=O)[O-])c2)cc1,-4% (inactive)
6,CN(C)CCOC1(Cc2ccc(F)cc2)CCC(C(C)(C)C)CC1 (stereo unspecified),17% (inactive) and -22% (inactive)
7,CC1(C)CC(=O)C(/C=N/c2nc(-c3ccccc3)cs2)=C(O)C1,35% (inactive)
8,CC(=O)Nc1ccc2c(c1)Cc1cc(N=C3C=CC(=O)O3)ccc1-2,9% (inactive)
9,O=C1C=C(Cl)C(=O)C(c2ccc(Cl)cc2)=C1,24% (inactive)
10,CNCCCNc1c2ccccc2nc2cccc([N+](=O)[O-])c12,77% (active)
11,CCCCCCCCCCCC(O)S(=O)(=O)O (stereo unspecified),-5% (inactive)
12,CC(C)OC(=O)c1ccc(CCc2cc(O)c(Br)cc2O)cc1,1% (inactive)
13,CCc1cc(O)c(Cl)c(C)c1Cl,46% (inactive)
14,C(=Nc1ccc(-c2cc(-c3ccccc3)nc3ccc4ccccc4c23)cc1)c1ccccc1,25% (inactive)
15,CSc1nc(C)c(CCOC(C)=O)c(N=P(c2ccccc2)(c2ccccc2)c2ccccc2)n1,3% (inactive)
16,CS(=O)(=O)SCc1ccc([N+](=O)[O-])cc1,-35% (inactive)
17,COC1=C(OC)C(=O)C(Sc2ccc3ccccc3c2)=CC1=O,4% (inactive)
18,COc1nc2c(c(=O)n1C)N=C(c1ccccc1)[C@H](C(CC(=O)c1ccccc1)c1ccccc1)C(c1ccccc1)N2 (stereo partly specified),2% (inactive)
19,Cc1cc(-c2cc(C)c(O)c(C(C)(C)C)c2)cc(C(C)(C)C)c1O,52% (inactive) and -17% (inactive)
20,Nc1cc(N)c(N=Nc2cccc3c(S(=O)(=O)O)cccc23)cc1N=Nc1cc([N+](=O)[O-])ccc1O,33% (inactive)

row,Structure (SMILES),growth inhibition
1,Nc1ccc(F)cc1S,46% (inactive)
2,Brc1ccccc1-c1ncc(-c2ccccc2)o1,33% (inactive)
3,COc1cc(C2SCC(=O)N2c2ccc(-c3ccc(-n4c(-c5ccccc5)nc5ccccc5c4=O)cc3)cc2)ccc1O (stereo unspecified),-9% (inactive)
4,Nc1ncnc2c1ncn2C1OC(CO)CC1O (stereo unspecified),10% (inactive) and 9% (inactive)
5,COc1cc(CSc2ccc(O)cc2)cc(O)c1O,18% (inactive)
6,CCOC(=O)C1N=[N+](c2ccccc2)C(=O)/C1=C\n1c(=S)[nH]c2ccc([N+](=O)[O-])cc21 (stereo unspecified),53% (inactive)
7,CNC(=O)OCc1c(COC(=O)NC)c2n(c1C)-c1ccc(OC)cc1CCC2,45% (inactive)
8,O=C(NNc1ccccc1)c1ccc(Cl)c(Cl)c1,31% (inactive)
9,Cc1ccc(CC2(OCCN(C)C)CCC(C(C)(C)C)CC2)cc1 (stereo unspecified),20% (inactive) and 10% (inactive)
10,C[C@]12CC[C@H](O)CC1=CC[C@@H]1C2CC[C@]2(C)C(=O)NC(=O)CC12 (stereo partly specified),1% (inactive)
11,CCCC/C=C/C(C)(C(=O)OCC)C(=O)OCC,-6% (inactive)
12,CCc1c(Cl)c(C)cc(O)c1Cl,32% (inactive)
13,O=C(/C=C(/c1ccccc1)N1CCCCC1)c1ccccc1,14% (inactive)
14,CCCC(=O)Oc1ccc(/C=N/NC(N)=S)nc1,-3% (inactive)
15,CCc1nc2ccc(NCCN(C)C)c3c(=O)c4ccccc4n1c23,14% (inactive)
16,Cc1sc2ccc3ccccc3c2[n+]1C,47% (inactive) and -10% (inactive)
17,COc1c(O)c(C=O)c(Br)c(C=O)c1O,12% (inactive)
18,Cc1ccc(Cl)cc1NC(=O)OCCN(C)C(=O)Nc1cc(Cl)ccc1C,17% (inactive)
19,Cc1nc2ccccc2nc1NNc1ccccc1,79% (active)
